# Test results reported in PubChem BioAssay (NCATS).
# Values without a mark were called inactive. Results filed as inconclusive are left out. Where a call stands in place of a potency, no number is given. Activity calls are given as the source filed them. Unless noted, the call rests on the fitted dose curve; in most records, active means well fitted curve in the direction sought with a large enough effect; inconclusive means small, poorly fitted or top-dose-only effect, or another doubt; inactive means no such curve, though single readings can be large; an effect the other way counts as inactive or inconclusive.
# Key:
# [1] = biological target: Lysosomal acid glucosylceramidase (Homo sapiens) (UniProt P04062); assay: Glucocerebrosidase-p2 (AID 348; in the data active means potency below about 10 µM; further: potency means the concentration at half of the fitted maximal effect); settings: purified GBA, blue fluorogenic substrate, 40 min
# Lysosomal acid glucosylceramidase (Homo sapiens), sequence (P04062 whole entry, looked up): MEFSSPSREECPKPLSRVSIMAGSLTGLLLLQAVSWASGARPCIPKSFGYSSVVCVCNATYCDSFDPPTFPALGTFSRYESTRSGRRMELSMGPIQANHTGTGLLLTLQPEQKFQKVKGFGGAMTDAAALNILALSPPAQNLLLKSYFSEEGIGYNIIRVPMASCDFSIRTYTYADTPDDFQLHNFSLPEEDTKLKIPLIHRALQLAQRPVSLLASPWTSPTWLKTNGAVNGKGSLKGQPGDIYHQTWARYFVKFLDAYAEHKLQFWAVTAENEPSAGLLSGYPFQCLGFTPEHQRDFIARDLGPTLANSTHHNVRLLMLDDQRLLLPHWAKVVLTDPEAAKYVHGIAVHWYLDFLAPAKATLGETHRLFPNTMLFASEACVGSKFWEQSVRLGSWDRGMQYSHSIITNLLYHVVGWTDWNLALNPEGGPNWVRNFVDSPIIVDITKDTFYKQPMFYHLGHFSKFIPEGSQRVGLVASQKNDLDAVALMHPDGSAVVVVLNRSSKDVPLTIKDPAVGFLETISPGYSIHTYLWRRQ
# Outline: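 Normal human glucocerebrosidase (0.2 nM) with blue fluorogenic substrate (80 uM final) in citrate/phosphate pH 5.9 with 10mM sodium taurocholate, 0.01% tween-20; 40 min RT, NaOH/glycine stop; fluorescence Ex 365/Em 440; AC50 from a titration from 0.6 nM upwards.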
# [2] = biological target: Cytochrome P450 1A2 (Homo sapiens) (UniProt P05177); assay: p450-cyp1a2 (AID 410; calls by dose curve; further: potency means the concentration at half of the fitted maximal effect); settings: recombinant CYP1A2, luciferin-ME demethylation, luminescence; series mostly up to 57 µM
# Cytochrome P450 1A2 (Homo sapiens), sequence (P05177 whole entry, looked up): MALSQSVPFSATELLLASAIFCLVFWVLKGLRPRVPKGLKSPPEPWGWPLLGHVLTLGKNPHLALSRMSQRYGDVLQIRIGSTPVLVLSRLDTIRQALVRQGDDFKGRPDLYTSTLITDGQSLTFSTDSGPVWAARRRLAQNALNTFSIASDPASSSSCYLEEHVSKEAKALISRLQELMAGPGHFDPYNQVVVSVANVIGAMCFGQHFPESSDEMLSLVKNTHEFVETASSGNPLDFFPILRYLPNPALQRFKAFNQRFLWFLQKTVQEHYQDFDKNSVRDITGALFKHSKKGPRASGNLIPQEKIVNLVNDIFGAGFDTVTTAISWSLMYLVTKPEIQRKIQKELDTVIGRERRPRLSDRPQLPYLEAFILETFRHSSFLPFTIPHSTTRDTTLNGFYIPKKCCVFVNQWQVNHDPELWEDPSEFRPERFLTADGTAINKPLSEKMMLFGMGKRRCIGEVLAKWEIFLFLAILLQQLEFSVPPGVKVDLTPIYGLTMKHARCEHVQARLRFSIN
# Outline: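 Read-out is luminescence from luciferin produced by CYP1A2 demethylation of Luciferin-ME (100uM, at Km). Detection reagent stopped the 60 min NADPH-dependent reaction; signals were normalized to 57 uM furafylline.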
# [3] = NFAT Signaling Pathway (AID 444; active means well fitted curve in either direction with a large enough effect, not every such curve was filed as active;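 further: carbachol stimulus at about its EC50 of 1 µM final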); settings: Jurkat NFAT-bla M1, carbachol, beta-lactamase ratio, 5 h; at 7.69 µM (top of the series) unless noted
# Outline: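 Jurkat cells with NFAT-driven β-lactamase reporter and co-expressed M1 receptor, stimulated with carbachol (final 1 uM, ~EC50), compound titration, 5 h at 37 °C. CCF4 loaded 1 h at RT; 460/530 nm ratio gave %activity and AC50.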
# [4] = Stat Signaling Pathway (AID 446; active means well fitted curve in either direction with a large enough effect, not every such curve was filed as active;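 further: ME-180 cervical cancer cells given 40 pM IL-6 alongside compound; SIE-controlled beta-lactamase reporter measured as 460/530 nm FRET emission ratio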); settings: ME-180 SIE beta-lactamase reporter, IL-6 stimulated, 5 h; series mostly up to 7.69 µM
# Outline: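 Compound effects on IL-6-induced STAT reporter activity were measured in ME-180 cells. After overnight culture, cells were co-treated with 40 pM IL-6 for 5 hrs before beta-lactamase substrate loading at room temperature.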
# [5] = biological target: Mitogen-activated protein kinase 10 (Mus musculus) (UniProt Q61831); assay: JNK3 AlphaScreen Assay (AID 530; active means well fitted curve in either direction with a large enough effect, not every such curve was filed as active;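 further: kinase came from lysate of stimulated human HepG2 cells; signal reports phosphorylation of biotinylated GST-cJun 1-79 at Ser73 with 10 µM ATP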); settings: JNK3 lysate, c-Jun phosphorylation; series mostly up to 57.1 µM
# Outline: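 HepG2 lysate (IL-1b/TNFa pre-activated) + biotin-GST-cJun 1-79 + anti-pSer73 cJun; cpd titration, 15 min RT; ATP 10 uM start; Tris pH 7.6, MgCl2, DTT, vanadate; beads in EDTA buffer; AlphaScreen.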
# [6] = biological target: Cytochrome P450 3A4 (Homo sapiens) (UniProt P08684); assay: qHTS Assay for Inhibitors and Substrates of Cytochrome P450 3A4 (AID 884); settings: recombinant CYP3A4, Luciferin-PPXE luminescence; series mostly up to 57.1 µM; further: potency means the concentration at half of the fitted maximal effect; nearly all actives have a fitted effect of over 50% in size
# Cytochrome P450 3A4 (Homo sapiens), sequence (P08684 whole entry, looked up, canonical isoform): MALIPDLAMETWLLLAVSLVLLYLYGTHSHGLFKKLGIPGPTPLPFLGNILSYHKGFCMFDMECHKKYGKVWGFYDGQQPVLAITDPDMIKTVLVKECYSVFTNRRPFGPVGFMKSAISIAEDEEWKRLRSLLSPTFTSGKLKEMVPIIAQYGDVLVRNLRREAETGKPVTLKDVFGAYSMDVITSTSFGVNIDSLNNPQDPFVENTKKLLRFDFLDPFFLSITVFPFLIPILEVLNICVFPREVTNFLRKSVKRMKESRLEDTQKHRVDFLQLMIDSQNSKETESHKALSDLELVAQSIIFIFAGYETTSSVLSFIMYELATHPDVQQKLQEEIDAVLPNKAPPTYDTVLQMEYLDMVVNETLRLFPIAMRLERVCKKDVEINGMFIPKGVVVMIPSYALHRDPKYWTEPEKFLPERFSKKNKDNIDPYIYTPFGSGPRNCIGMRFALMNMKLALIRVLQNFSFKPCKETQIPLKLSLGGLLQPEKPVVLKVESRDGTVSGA
# Outline: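 Luminescent readout of luciferin produced by CYP3A4 (20 nM) dealkylation of Luciferin-PPXE, 25 uM (its KM). NADPH-driven reaction ran 60 min at RT after 10 min compound preincubation; data scaled to 57 uM ketoconazole as 100% inhibition.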
# [7] = biological target: Cytochrome P450 3A4 (Homo sapiens) (UniProt P08684); assay: qHTS Assay for Activators of Cytochrome P450 3A4 (AID 885); settings: recombinant CYP3A4, Luciferin-PPXE luminescence, 60 min; series mostly up to 57.1 µM; further: nearly all actives have a fitted effect of over 65% in size
# Outline: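 CYP3A4 activity: Luciferin-PPXE O-dealkylation, 25uM substrate, 200mM KPO4, RT throughout. Read-out is luciferase luminescence; higher values reflect activation.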
# [8] = biological target: Dual specificity protein kinase CLK4 (Homo sapiens) (UniProt Q9HAZ1); assay: qHTS Assay for Inhibitors of CDC-like Kinase 4 (ADP-FP Assay) (AID 1795); settings: Transcreener ADP fluorescence polarization; series mostly up to 50 µM; further: nearly all actives have a fitted effect of over 60% in size; further: potency means the concentration at half of the fitted maximal effect;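 on activity change, negative = inhibition: recombinant human CLK4 phosphorylating RS repeat peptide at 1 µM ATP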
# Dual specificity protein kinase CLK4 (Homo sapiens), sequence (Q9HAZ1 whole entry, looked up): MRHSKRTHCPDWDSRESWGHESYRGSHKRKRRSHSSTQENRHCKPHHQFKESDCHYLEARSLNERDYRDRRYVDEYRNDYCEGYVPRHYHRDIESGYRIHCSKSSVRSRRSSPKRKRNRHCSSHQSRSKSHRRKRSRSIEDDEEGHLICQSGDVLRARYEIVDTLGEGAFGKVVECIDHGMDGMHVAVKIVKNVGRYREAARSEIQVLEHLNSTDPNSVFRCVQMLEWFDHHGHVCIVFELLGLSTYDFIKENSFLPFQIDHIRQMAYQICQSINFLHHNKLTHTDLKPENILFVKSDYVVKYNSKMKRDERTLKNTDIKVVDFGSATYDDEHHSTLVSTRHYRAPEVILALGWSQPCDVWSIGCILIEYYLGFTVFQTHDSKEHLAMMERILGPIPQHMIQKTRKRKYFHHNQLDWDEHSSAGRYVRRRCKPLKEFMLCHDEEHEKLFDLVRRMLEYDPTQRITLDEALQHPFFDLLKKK
# Outline: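 Clk4 6.25 nM; RS peptide 100 uM; ATP 1 uM; 25 mM Tris pH 7.5, 10 mM MgCl2; 1 h reaction. ADP detected via antibody/orange tracer FP displacement; TG003 positive control.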
# [9] = biological target: Ubiquitin carboxyl-terminal hydrolase 1 (Homo sapiens) (UniProt O94782); assay: Inhibitors of USP1/UAF1: Pilot qHTS (AID 504865); settings: purified USP1/UAF1, Ub-rhodamine cleavage fluorescence; series mostly up to 54.9 µM;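 further: rhodamine fluorescence freed from ubiquitin-rhodamine substrate followed over time; top concentration of the series differs between compounds; nearly all actives have a fitted effect of over 35% in size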
# Ubiquitin carboxyl-terminal hydrolase 1 (Homo sapiens), sequence (O94782 whole entry, looked up): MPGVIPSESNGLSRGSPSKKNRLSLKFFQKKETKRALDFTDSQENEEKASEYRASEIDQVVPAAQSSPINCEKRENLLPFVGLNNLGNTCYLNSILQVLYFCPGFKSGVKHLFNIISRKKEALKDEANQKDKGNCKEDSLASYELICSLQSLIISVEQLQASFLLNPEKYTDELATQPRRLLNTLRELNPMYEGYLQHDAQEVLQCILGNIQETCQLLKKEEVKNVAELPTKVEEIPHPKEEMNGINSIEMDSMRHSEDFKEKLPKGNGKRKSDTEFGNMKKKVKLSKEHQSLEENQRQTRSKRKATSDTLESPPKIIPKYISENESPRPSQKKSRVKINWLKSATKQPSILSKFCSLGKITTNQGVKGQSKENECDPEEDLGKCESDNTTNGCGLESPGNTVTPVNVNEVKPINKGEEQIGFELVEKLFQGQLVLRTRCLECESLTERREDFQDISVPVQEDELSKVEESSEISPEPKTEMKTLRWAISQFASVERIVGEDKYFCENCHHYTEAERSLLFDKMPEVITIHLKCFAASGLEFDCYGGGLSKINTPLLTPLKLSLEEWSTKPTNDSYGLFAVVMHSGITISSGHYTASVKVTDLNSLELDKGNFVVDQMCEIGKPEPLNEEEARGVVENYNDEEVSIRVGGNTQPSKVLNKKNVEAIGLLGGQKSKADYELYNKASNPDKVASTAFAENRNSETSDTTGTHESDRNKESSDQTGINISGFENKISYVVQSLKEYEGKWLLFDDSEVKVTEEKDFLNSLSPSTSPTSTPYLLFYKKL
# Outline: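 In 50mM HEPES pH 7.8 containing 0.5mM EDTA, 1mM TCEP, 0.1 mg/ml BSA and 0.01% Tween-20, 1nM USP1/UAF1 is exposed to compound for 15 min, then Ub-Rho (150nM final) is added and fluorescence is read over time.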
# [10] = biological target: Glutathione peroxidase 1 (Homo sapiens) (UniProt P07203); assay: Primary qHTS Assay for Inhibitors of Recombinant Selenoprotein Glutathione Peroxidase 1 (GPX1) (AID 1845191); settings: recombinant GPX1, GR-coupled NADPH fluorescence, 15 min; series mostly up to 48.8 µM; further: nearly all actives have a fitted effect of over 65% in size
# Glutathione peroxidase 1 (Homo sapiens), sequence (P07203 whole entry, looked up): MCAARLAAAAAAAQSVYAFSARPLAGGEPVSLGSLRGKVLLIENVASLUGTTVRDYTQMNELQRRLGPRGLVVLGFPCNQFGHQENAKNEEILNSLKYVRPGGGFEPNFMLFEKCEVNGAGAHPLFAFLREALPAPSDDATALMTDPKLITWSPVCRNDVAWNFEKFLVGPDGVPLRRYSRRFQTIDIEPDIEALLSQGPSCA
# Outline: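 GR-coupled readout: NADPH consumption tracked by fluorescence, ex 340/em 450 nm, at t=0 and after 15 min at RT. Final mix 10 nM GPX1, 1 mM GSH, 0.5 mM CHP, 0.5 mM NADPH, 100 nM GR, 0.01% BSA, following 30 min enzyme–compound preincubation.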
# [11] = HepG2 viability counterscreen (readout 2: ATP content) against the NCATS DSHEA and TCM libraries (AID 1794840); settings: ATP content luminescence; series mostly up to 27.3 µM
# Outline: (§1)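 Same wells read twice: first fluorescence from cleaved GF-AFC substrate (25 uM final, 30 min, 37C) for live-cell protease, then CellTiter-Glo luminescence after 30 min at room temperature for ATP. HepG2 cells were exposed ~24 h to substances.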
# [12] = HepG2 viability counterscreen (readout 1: protease activity) against the NCATS DSHEA and TCM libraries (AID 1794841); settings: qHTS concentration series; series mostly up to 27.3 µM;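 further: cells exposed to compounds for about 24 h before the protease read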
# Outline: as §1
# [13] = biological target: Cytochrome P450 3A4 (Homo sapiens) (UniProt P08684); assay: qHTS for inhibitors of CYP3A4 against the NCATS DSHEA and TCM libraries (AID 1919971); settings: recombinant CYP3A4 enzyme activity, luminescence qHTS; series mostly up to 34.1 µM;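 further: inhibition lowers luminescence from luciferin made by CYP3A4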
# Outline: (§2)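 Isoform-specific enzyme and substrate levels; enzyme-free wells as background. Reaction: 1x NADPH regenerating system, 30-45 min, room temperature, shielded from light; luminescent detection reagent added, 30 min.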
# [14] = biological target: Cytochrome P450 2D6 (Homo sapiens) (UniProt P10635); assay: qHTS for inhibitors of CYP2D6 against the NCATS DSHEA and TCM libraries (AID 1919972); settings: CYP2D6 enzymatic inhibition, luminescence qHTS; series mostly up to 34.1 µM
# Cytochrome P450 2D6 (Homo sapiens), sequence (P10635 whole entry, looked up): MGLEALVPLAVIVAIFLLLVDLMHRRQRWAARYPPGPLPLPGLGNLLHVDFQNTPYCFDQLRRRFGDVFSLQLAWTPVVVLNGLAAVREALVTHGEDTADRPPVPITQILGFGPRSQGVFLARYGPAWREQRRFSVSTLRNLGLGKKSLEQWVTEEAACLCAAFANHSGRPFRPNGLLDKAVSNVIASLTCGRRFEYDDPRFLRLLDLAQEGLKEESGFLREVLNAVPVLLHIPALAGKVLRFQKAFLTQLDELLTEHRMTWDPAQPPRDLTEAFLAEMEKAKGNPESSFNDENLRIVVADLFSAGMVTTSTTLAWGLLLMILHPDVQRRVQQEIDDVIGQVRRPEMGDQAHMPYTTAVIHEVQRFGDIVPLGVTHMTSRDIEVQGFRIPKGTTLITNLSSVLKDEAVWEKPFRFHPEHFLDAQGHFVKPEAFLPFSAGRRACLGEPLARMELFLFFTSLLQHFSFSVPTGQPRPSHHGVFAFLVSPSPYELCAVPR
# Outline: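 qHTS, concentration–response format with most substances from 19.5 nM. CYP2D6 + pro-luciferin substrate, 15 min with compound, then 1x NADPH regen, 30–45 min RT dark. Glo detection 30 min, luminescence. Quinidine control.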
# [15] = biological target: Cytochrome P450 2C9 (Homo sapiens) (UniProt P11712); assay: qHTS for inhibitors of CYP2C9 against the NCATS DSHEA and TCM libraries (AID 1919973); settings: recombinant CYP2C9 enzyme activity, luminescence; series mostly up to 34.1 µM;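 further: luminogenic pro-luciferin CYP2C9 substrate turned into luciferin with NADPH regeneration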
# Outline: as §2
# [16] = KB-3-1 P-gp reporter qHTS against the NCATS DSHEA and TCM libraries (AID 1919975); settings: KB-3-1 parental cells, CellTiter-Glo luminescence viability, 72 h; series mostly up to 26.1 µM
# Outline: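 KB-3-1 parental line, 1536-well qHTS: cells seeded, ~4 h attachment, pintool compound addition, ~72 h at 37C, then CellTiter-Glo, 30 min RT, luminescence. Concentration-response format.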
# [17] = biological target: Cytochrome P450 1A2 (Homo sapiens) (UniProt P05177); assay: qHTS for inhibitors of CYPIA2 against the NCATS DSHEA and TCM libraries (AID 1919976); settings: recombinant CYP1A2 enzyme activity, luminescence; series mostly up to 37 µM; further: potency means the concentration at half of the fitted maximal effect
# Outline: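 Furafylline served as the plate control. Compounds met CYP1A2 and pro-luciferin substrate 15 min before NADPH regeneration solution (1x) was added; after 30-45 min at RT, P450-Glo reagent was added for 30 min and luminescence was measured.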
# [18] = qHTS Counterscreen for compound interference against the NCATS DSHEA and TCM libraries (AID 1919978); settings: firefly luciferase detection reagent interference, luminescence;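 further: compounds preincubated with 1 µM D-luciferin or buffer before detection reagent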
# Outline: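 Compounds, titrated from 19.5 nM to 39.8 uM final, were pinned onto 1 uM D-luciferin or plain 100 mM potassium phosphate. After 15 min at room temperature, luciferin detection reagent was added for 30 min before the luminescence read.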
# [19] = Dual reporter qHTS for agonist of Pregnane X Receptor (hPXR) against the NCATS DSHEA and TCM libraries: Fluorescence readout (AID 1920058); settings: PXR dual reporter cells; series mostly up to 40 µM
# Outline: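 In this qHTS counter-read, reporter-bearing HepG2 cells in charcoal-stripped serum received substances for approximately 24 h before viability was assessed fluorometrically with CellTiter-Fluor.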
# [20] = biological target: Nuclear receptor subfamily 1 group I member 2 (Homo sapiens) (UniProt O75469); assay: Dual reporter qHTS for agonist of Pregnane X Receptor (hPXR) against the NCATS DSHEA and TCM libraries: Luminescence readout (AID 1920059); settings: hPXR dual reporter cells, luciferase luminescence agonist; series mostly up to 40 µM
# Nuclear receptor subfamily 1 group I member 2 (Homo sapiens), sequence (O75469 whole entry, looked up): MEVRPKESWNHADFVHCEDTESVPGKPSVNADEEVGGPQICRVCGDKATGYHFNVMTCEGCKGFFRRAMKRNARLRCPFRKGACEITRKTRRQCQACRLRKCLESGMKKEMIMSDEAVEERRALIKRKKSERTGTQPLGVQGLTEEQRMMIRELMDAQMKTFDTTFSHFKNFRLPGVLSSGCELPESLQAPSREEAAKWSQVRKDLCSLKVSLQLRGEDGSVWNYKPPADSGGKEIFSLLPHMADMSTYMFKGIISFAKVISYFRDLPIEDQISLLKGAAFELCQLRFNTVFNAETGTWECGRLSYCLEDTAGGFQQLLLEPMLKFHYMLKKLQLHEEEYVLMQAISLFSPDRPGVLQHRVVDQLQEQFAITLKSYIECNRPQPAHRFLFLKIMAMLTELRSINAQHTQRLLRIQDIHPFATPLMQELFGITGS
# Outline: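 hPXR-Luc HepG2 cells, 2000/well in 5% charcoal-stripped FBS medium, attached 5 h, then exposed 24 h at 37C to compounds. Viability by CellTiter-Fluor, then luciferase luminescence with ONE-Glo.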
# [21] = biological target: Nuclear receptor subfamily 1 group I member 2 (Homo sapiens) (UniProt O75469); assay: Dual reporter qHTS for antagonist of Pregnane X Receptor (hPXR) against the NCATS DSHEA and TCM libraries: Luminescence Readout (AID 1920060); settings: hPXR dual reporter cells, luciferase luminescence, antagonist mode; series mostly up to 40 µM;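 further: HepG2 cells carrying hPXR luciferase reporter stimulated with rifampicin at 2 µM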
# Outline: (§3)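 Antagonist mode: rifampicin 2 uM final co-added with compounds to hPXR-LucHepG2 cells for 24 h at 37C. Viability by CellTiter-Fluor, Ex/Em 405/540 nm, 1 h; reporter by ONE-Glo luminescence.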
# [22] = Dual reporter qHTS for antagonist of Pregnane X Receptor (hPXR) against the NCATS DSHEA and TCM libraries: Fluorescence Readout (AID 1920061); settings: PXR dual reporter cells, antagonist mode; series mostly up to 40 µM
# Outline: as §3
# [23] = AP1 Signaling Pathway (AID 357; active means well fitted curve in either direction with a large enough effect, not every such curve was filed as active); settings: ME-180 (cervical carcinoma) AP-1-bla reporter, EGF-induced, beta-lactamase ratio, 5 h; at 7.69 µM (top of the series) unless noted
# Outline: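 AP-1-bla ME-180 cells with beta-lactamase reporter under AP-1 response element, stimulated with EC50 EGF; compounds titrated, 5 hours at 37 degrees Celsius. CCF4 read at 460/530 nm ratio; positive and negative modulators judged by AC50.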
# [24] = biological target: Glucocorticoid receptor (Homo sapiens) (UniProt P04150); assay: GR-GFP Redistribution (AID 450;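 active means compounds whose dose series gives a full or clear partial fitted curve of increased nuclear translocation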; further: potency means the concentration at half of the fitted maximal effect); settings: U2OS GR-GFP nuclear translocation, laser cytometry, 2 h
# Glucocorticoid receptor (Homo sapiens), sequence (P04150 whole entry, looked up): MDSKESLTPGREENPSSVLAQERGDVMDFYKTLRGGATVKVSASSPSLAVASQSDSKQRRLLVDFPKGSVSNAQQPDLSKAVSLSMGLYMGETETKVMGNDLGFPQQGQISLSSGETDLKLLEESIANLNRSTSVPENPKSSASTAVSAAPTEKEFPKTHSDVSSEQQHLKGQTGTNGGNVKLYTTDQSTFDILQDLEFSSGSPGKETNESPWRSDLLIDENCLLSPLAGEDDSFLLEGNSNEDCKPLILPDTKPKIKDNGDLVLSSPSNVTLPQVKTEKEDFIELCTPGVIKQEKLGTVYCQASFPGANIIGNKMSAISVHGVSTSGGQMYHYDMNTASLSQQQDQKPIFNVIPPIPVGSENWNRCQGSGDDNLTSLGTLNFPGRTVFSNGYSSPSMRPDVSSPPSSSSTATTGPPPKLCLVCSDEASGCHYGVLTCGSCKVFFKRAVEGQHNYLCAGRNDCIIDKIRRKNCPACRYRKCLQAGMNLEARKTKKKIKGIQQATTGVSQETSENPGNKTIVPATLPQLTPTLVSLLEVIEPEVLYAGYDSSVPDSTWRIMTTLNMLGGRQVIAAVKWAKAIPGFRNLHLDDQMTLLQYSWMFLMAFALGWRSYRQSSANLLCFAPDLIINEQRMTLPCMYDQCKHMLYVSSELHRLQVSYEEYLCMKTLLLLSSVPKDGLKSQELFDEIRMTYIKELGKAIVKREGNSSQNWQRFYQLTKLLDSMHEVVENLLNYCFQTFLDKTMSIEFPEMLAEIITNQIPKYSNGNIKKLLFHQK
compound,measurement,setting,value
CN(Cc1ccco1)c1ncnc2ccc(-c3cccc(NS(C)(=O)=O)c3)cc12,Potency,[1],> 11.4 µM
same,Potency,[2],0.398 µM (active)
same,"activity change, negative = inhibition",[3],14.3%
same,outcome,[4],inactive
same,Potency,[5],inactive
same,Potency,[6],5.01 µM (active)
same,outcome,[7],inactive
same,Potency,[8],7.94 µM (active)
same,Potency,[9],inactive
CC(C)c1c(-c2cnn(C(C)(C)C)c2)nc2c(C#N)c[nH]n2c1=O,Potency,[10],inactive
COc1ccccc1/C=C/C=O,outcome,[11],inactive
same,outcome,[12],inactive
same,Potency,[13],inactive
same,Potency,[14],inactive
same,Potency,[15],inactive
same,outcome,[16],inactive
same,Potency,[17],25.1 µM (active)
same,max response,[18],-3.3%
same,outcome,[19],inactive
same,Potency,[20],inactive
same,outcome,[21],inactive
same,outcome,[22],inactive
CC(C)(C)NCC(O)COc1ccccc1C1CCCC1 (stereo not drawn),Potency,[10],inactive
O=C1NC(Nc2ccccc2)=N/C1=C\c1ccc2c(c1)OCO2,Potency,[10],inactive
CN1CCN(c2nc(-c3cccnc3)nc3ccccc23)CC1,Potency,[1],> 11.4 µM
same,"activity change, negative = inhibition",[23],5.32%
same,Potency,[2],3.16 µM (active)
same,"activity change, negative = inhibition",[3],11.1%
same,Potency,[24],> 46 µM
same,Potency,[5],inactive
same,outcome,[7],inactive
same,Potency,[8],inactive
same,Potency,[9],inactive
